High-throughput results deposited in PubChem BioAssay by National Center for Advancing Translational Sciences (NCATS).
HEK293 tox – HEK 293 cell cytotoxicity | HEK 293 viability, ATP luminescence (CellTiter-Glo), 48-72 h | Potency, µM (titrated, usually from 115 µM), inactives show at the highest dose activity change, negative = cytotoxicity, hits mostly inhibitors | 94,000 tested, 6.6% active | AID 1345083; also: % is scaled to controls: 0 for no effect and ±100 for the full control effect; nearly all actives have a fitted effect of over 60% in size
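CellTiter-Glo luminescence (cellular ATP) was read after 48 or 72 hr of compound exposure at 37 degree Celsius. Cells were HEK 293 plated at 250 cells/well.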
hNpr1 antagonist – antagonists of human natriuretic peptide receptor Npr1; HEK293 hNpr1 GloSensor cGMP, ANP-stimulated luminescence; Potency, µM (top dose mostly 46.3 µM), for inactives: top-dose activity change, negative = inhibition, most hits filed as inhibitors; 76,000 tested, 1.6% active; calls by dose curve; also: % is scaled to controls: 0 for no effect and ±100 for the full control effect; nearly all actives have a fitted effect of over 60% in size
Target sequence (P16066 whole entry, looked up): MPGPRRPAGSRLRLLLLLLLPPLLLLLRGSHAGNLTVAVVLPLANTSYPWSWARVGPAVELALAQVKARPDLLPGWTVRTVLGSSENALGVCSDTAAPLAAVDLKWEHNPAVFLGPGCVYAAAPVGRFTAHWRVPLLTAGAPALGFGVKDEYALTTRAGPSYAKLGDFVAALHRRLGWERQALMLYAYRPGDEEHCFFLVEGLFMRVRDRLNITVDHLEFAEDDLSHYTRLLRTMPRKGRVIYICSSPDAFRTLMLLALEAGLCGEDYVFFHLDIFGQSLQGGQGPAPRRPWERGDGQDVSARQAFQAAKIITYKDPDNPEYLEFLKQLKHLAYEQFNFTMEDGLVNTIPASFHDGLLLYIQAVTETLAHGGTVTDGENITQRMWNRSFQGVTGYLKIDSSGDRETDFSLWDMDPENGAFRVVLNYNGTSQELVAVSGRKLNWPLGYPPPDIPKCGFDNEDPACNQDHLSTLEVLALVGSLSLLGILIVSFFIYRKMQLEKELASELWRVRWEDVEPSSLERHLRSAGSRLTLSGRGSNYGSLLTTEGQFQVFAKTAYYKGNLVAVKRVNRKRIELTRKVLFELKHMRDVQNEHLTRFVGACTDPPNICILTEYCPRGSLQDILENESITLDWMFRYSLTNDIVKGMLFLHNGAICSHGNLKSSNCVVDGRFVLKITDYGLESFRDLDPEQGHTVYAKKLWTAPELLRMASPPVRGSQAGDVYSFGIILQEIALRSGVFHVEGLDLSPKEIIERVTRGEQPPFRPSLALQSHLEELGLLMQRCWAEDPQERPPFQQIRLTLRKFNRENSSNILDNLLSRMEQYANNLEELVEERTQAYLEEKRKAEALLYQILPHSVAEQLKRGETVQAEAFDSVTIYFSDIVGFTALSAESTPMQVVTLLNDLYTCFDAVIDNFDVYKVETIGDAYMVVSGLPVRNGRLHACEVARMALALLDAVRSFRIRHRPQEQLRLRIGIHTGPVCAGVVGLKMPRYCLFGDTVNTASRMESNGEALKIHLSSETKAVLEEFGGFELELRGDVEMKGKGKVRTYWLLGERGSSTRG
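Compound pre-incubated 30 min at room temperature on GloSensor-loaded HEK293 cells stably carrying hNpr1 and the pGS-40F cGMP biosensor. Stimulation uses hNppA at 0.1 nM final; luminescence is taken at baseline and 20 min post-agonist.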
3T3 cytotox – NIH 3T3 cell cytotoxicity. NIH 3T3 viability, CellTiter-Glo ATP luminescence, 48-72 h. Potency, µM (highest dose often 96.7 µM), for the others: at the highest dose activity change, negative = cytotoxicity, actives largely listed as inhibitors. 94,000 tested, 4.3% active; also: % is scaled to controls: 0 for no effect and ±100 for the full control effect; nearly all actives have a fitted effect of over 55% in size
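ATP-dependent luminescence (CellTiter-Glo) served as the viability signal for NIH 3T3 cells treated with compound for 48 or 72 hr at 37 °C.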
FLuc inh – inhibitors of firefly (Photinus pyralis) luciferase | 76,000 tested, 2.5% active | Potency, µM (highest dose often 115 µM), usual class: inhibitors | AID 1347043 | P08659 | purified P. pyralis luciferase, luminescence, biochemical; also: % is scaled to controls: 0 for no effect and ±100 for the full control effect; nearly all actives have a fitted effect of over 65% in size
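FLuc 10nM, D-luciferin 10uM, ATP 10uM, Mg acetate 10mM, Tris acetate pH 7.5, Tween/BSA; cpd qHTS; enzyme added last; CCD luminescence.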
NPR1 antag cnf – hNpr1 antagonism, confirmation assay | HEK293 hNpr1 cGMP GloSensor luminescence, ANP-stimulated | shares compounds with hNpr1 antagonist | 1,400 tested, 76% active | Potency, µM (titrated, usually from 57.6 µM), inactives show top-dose activity change, negative = inhibition, hits mostly inhibitors; calls by dose curve; also: nearly all actives have a fitted effect of over 70% in size
Npr2 selectivity – selectivity test of Npr1 antagonists against human Npr2; shares compounds with hNpr1 antagonist; HEK293 hNpr2 GloSensor cGMP luminescence, CNP-stimulated; Potency, µM (series often up to 57.6 µM), without a hit: at the highest dose activity change, negative = inhibition, most hits filed as inhibitors; 1,400 tested, 67% active; calls by dose curve; also: nearly all actives have a fitted effect of over 70% in size
FLuc counter – counter-screen for Npr1 antagonists: firefly luciferase inhibitors; purified FLuc enzyme, luminescence, Km substrate; Potency, µM (titrated, usually from 57.6 µM), without a hit: top-dose activity change, negative = inhibition, most hits filed as inhibitors; 1,400 tested, 0.7% active; shares compounds with hNpr1 antagonist; AID 1347047; also: series mostly up to about 58 µM; 0% is about no effect
GloSensor cGMP – control cell line activity, Npr1 antagonist counter-screen. shares compounds with hNpr1 antagonist. HEK293 GloSensor cGMP, SNP-stimulated, luminescence. Potency, µM (titrated, usually from 57.6 µM), for the others: at the highest dose activity change, negative = inhibition, actives largely listed as inhibitors. 1,400 tested, 69% active. AID 1347051; calls by dose curve; also: % is scaled to controls: 0 for no effect and ±100 for the full control effect; nearly all actives have a fitted effect of over 70% in size
Numbers without * were called inactive; [ ] = dose if it differs, or a comment. Rows were chosen to be rich in hits. Some 11% of all compounds tested hit in one or more screens of this group. Unless noted, calls follow the shape of the dose curve; as a rule, active = well fitted curve in the direction sought with a large enough effect; inconclusive = small, poorly fitted or top-dose-only effect, or another doubt; inactive = no such curve, though single readings can be large; an effect the other way counts as inactive or inconclusive. Potency is read from the fitted curve at half-maximal effect.

How did COc1ccc(C(CC(=O)NCCC(C)C)c2c[nH]c3ccccc23)c(OC)c1 (stereo not given) do in these assays?
HEK293 tox: inconclusive; hNpr1 antagonist: -19%; 3T3 cytotox: inconclusive; FLuc inh: inactive

What do the screens show for `COc1cccc(CC(=O)N2CCCn3nc(C)c(-c4ccccc4Oc4ccccc4)c32)c1`?
HEK293 tox: 45µM*; hNpr1 antagonist: inconclusive; 3T3 cytotox: inconclusive; FLuc inh: inactive; NPR1 antag cnf: inconclusive; Npr2 selectivity: 19µM*; FLuc counter: 1%; GloSensor cGMP: -17%

What do the screens show for `COc1cccc(C(=O)NC2CCCN(c3ccc4nnc(-c5ccccc5)n4n3)C2)c1` (stereo not given)?
HEK293 tox: inactive; 3T3 cytotox: 3%

What do the screens show for `CC(C)c1noc(-c2cn(C3CCN(C(=O)c4ccc(Cl)s4)C3)nn2)n1` (stereo not given)?
HEK293 tox: inconclusive; hNpr1 antagonist: 8.9µM*; 3T3 cytotox: inconclusive; FLuc inh: inactive; NPR1 antag cnf: 12µM*; Npr2 selectivity: 12µM*; FLuc counter: -1%; GloSensor cGMP: 14µM*

How did COc1ccc(-c2noc(CC3CCN(C(=O)c4ccccc4C)CC3)n2)cc1 do in these assays?
HEK293 tox: inconclusive; hNpr1 antagonist: 10µM*; 3T3 cytotox: inconclusive; FLuc inh: inactive; NPR1 antag cnf: 15µM*; Npr2 selectivity: 17µM*; FLuc counter: 3%; GloSensor cGMP: 12µM*

Results for CCCCOc1ccc(C(=O)N2CCC(Cc3nc(-c4cnccn4)no3)CC2)cc1 ?
HEK293 tox: inconclusive; hNpr1 antagonist: inconclusive; 3T3 cytotox: inconclusive; FLuc inh: inactive; NPR1 antag cnf: inconclusive; Npr2 selectivity: inconclusive; FLuc counter: 3%; GloSensor cGMP: inconclusive

What do the screens show for `O=C(NC1CCCCCC1)C1CCc2nnc(-c3cccc(C(F)(F)F)c3)n21` (stereo not given)?
HEK293 tox: -25%; 3T3 cytotox: inconclusive

How did CC(C)CN(C1CCN(C)CC1)C1CN(C(=O)c2n[nH]c3ccccc23)C1 do in these assays?
HEK293 tox: -16%; 3T3 cytotox: -10%

Results for CC(=O)N1CCCn2nc(C)c(-c3ccccc3OCc3ccccc3)c21 ?
HEK293 tox: inconclusive; hNpr1 antagonist: -1%[70.6 µM]; 3T3 cytotox: inconclusive; FLuc inh: inactive

What do the screens show for `CCN(CC)C(=O)c1csc(N2CCN(c3cccc(Cl)c3)CC2)n1`?
HEK293 tox: inconclusive; hNpr1 antagonist: 16µM*; 3T3 cytotox: inconclusive; FLuc inh: inactive; NPR1 antag cnf: 24µM*; Npr2 selectivity: 22µM*; FLuc counter: 5%; GloSensor cGMP: 22µM*

How did O=C(Nc1ccc(Cl)cc1)c1nc2c(o1)CCN(Cc1ccccc1)CC2 do in these assays?
HEK293 tox: inconclusive; hNpr1 antagonist: 4µM*; 3T3 cytotox: inconclusive; FLuc inh: inactive; NPR1 antag cnf: 11µM*; Npr2 selectivity: 9.9µM*; FLuc counter: inconclusive; GloSensor cGMP: 7.9µM*

How did C=CCn1cc(CN2CCOc3c(O)cc(-c4cccc(Cl)c4)cc3C2)cn1 do in these assays?
HEK293 tox: inconclusive; hNpr1 antagonist: -18%; 3T3 cytotox: inconclusive; FLuc inh: inactive

How did O=C1N(CC2CC2)CCOC12CCN([S+](=O)([O-])c1ccc(C(F)(F)F)cc1)CC2 do in these assays?
HEK293 tox: inconclusive; hNpr1 antagonist: 11µM*; 3T3 cytotox: inconclusive; FLuc inh: inactive; NPR1 antag cnf: 18µM*; Npr2 selectivity: 20µM*; FLuc counter: -1%[86.2 µM]; GloSensor cGMP: 11µM*

How did O=C(c1cc(Cl)ccc1F)N1CCC(Cc2nc(-c3cnccn3)no2)CC1 do in these assays?
HEK293 tox: inconclusive; hNpr1 antagonist: 0%; 3T3 cytotox: inconclusive; FLuc inh: inactive

What do the screens show for `O=C(O)c1ccc(CN2CCOC[C@H]2c2ncc(-c3ccc(F)cc3)[nH]2)cc1`?
HEK293 tox: -9%[172 µM]; hNpr1 antagonist: 4%[70.6 µM]; 3T3 cytotox: inconclusive; FLuc inh: inactive

Results for Cc1nn(-c2ccc(F)cc2)c(Oc2ccc(F)cc2F)c1CCC(=O)NC(C)C ?
HEK293 tox: inconclusive; hNpr1 antagonist: -6%; 3T3 cytotox: inconclusive; FLuc inh: inactive

What do the screens show for `O=C(NC1CC1)c1cc(-c2ccccc2F)cc2c1OCCN2Cc1cccnc1`?
HEK293 tox: 100µM*; hNpr1 antagonist: -29%[70.6 µM]; 3T3 cytotox: 89µM*; FLuc inh: inactive; NPR1 antag cnf: inconclusive; Npr2 selectivity: inconclusive; FLuc counter: 2%[86.2 µM]; GloSensor cGMP: 8%[86.2 µM]

Results for O=C1CN(C(=O)OCc2ccccc2)CC(O)CN1CCc1ccccc1 (stereo not given) ?
HEK293 tox: -17%; 3T3 cytotox: inconclusive

What do the screens show for `CCOc1ccccc1C(=O)N1CCc2[nH]nc(C(=O)NCCCc3ccccc3)c2C1`?
HEK293 tox: 22µM*; hNpr1 antagonist: inconclusive; 3T3 cytotox: inconclusive; FLuc inh: inactive; NPR1 antag cnf: 24µM*; Npr2 selectivity: inconclusive; FLuc counter: 4%; GloSensor cGMP: 19µM*

What do the screens show for `CC(C)S(=O)(=O)N1CCN(c2ccc3nnc(C4CC4)n3n2)CC1`?
HEK293 tox: -11%; 3T3 cytotox: -29%

Results for CN(C)c1cccc(C(=O)N2CCNc3cnc(Nc4cccc(C(F)(F)F)c4)nc3C2)c1 ?
HEK293 tox: inconclusive; hNpr1 antagonist: 16µM*; 3T3 cytotox: inconclusive; FLuc inh: inactive; NPR1 antag cnf: 22µM*; Npr2 selectivity: 24µM*; FLuc counter: -6%; GloSensor cGMP: 19µM*

Results for C=CCN(C)C(=O)CC1COc2ccc(C(=O)N(C)C)cc2N1C (stereo not given) ?
HEK293 tox: -9%; hNpr1 antagonist: 5%; 3T3 cytotox: -12%; FLuc inh: inactive; NPR1 antag cnf: -6%; Npr2 selectivity: -7%; FLuc counter: 2%; GloSensor cGMP: -7%

How did Cc1cccc(-c2noc([C@@H]3Cc4nc[nH]c4CN3Cc3cccc(C#N)c3)n2)c1 do in these assays?
HEK293 tox: inconclusive; hNpr1 antagonist: -6%[70.6 µM]; 3T3 cytotox: inconclusive; FLuc inh: inactive

What do the screens show for `Cc1cnc(CCNC(=O)c2cccs2)n1Cc1ccc(F)cc1`?
HEK293 tox: -2%; 3T3 cytotox: -17%
